Potency and viability (% of control) data for 40 compounds are collected here from PubChem BioAssay (NCATS).

Each structure is given as a SMILES string. Results filed as inconclusive are left out. Entries that show only a call come without a potency. Values without a mark were called inactive. Calls of active or inactive are those of the source. Calls follow the shape of the dose curve; as a rule, active = well fitted cell-killing curve with a large enough effect; inconclusive = small, poorly fitted or top-dose-only effect, or effect the other way; inactive = no such curve, though single readings can be large or run the other way.
Potency is read from the fitted curve at half-maximal effect.

This test in a line: Viability qHTS for spleen associated tyrosine kinase inhibitor (SYKi) naive MV4-11 cells (AID 1963823). Also: nearly all actives have a fitted effect of over 40% in size. Particulars: MV4-11 AML viability, CellTiter-Glo luminescence, 72 h; series mostly up to 45 µM. In a few lines:
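Seeding of 500 SYKi-naive MV4-11 cells per well onto pre-dispensed compounds preceded a 72 hr incubation at 37 C. Luminescent CellTiter-Glo signal, read after 10 min at room temperature, reflected viable cells.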
On the technique in general: Quantitative high-throughput screening tests each substance at several concentrations.
`COc1cc2nc(C3CC3)nc(N3CCN(c4ccccc4OC)CC3)c2cc1OC`: the Potency is 16400 nM (active). The same measure, in the same setting: the value for `C=C1CCC2[C@](C)(CCC[C@@]2(C)C=O)[C@H]1CC/C(C)=C/CO` (stereo not given in full) was 20600 nM (active). With `CC1(C)CC2C(O)C3=C(CC(C)(O)C2C1)C(=O)OC3O` (stereo not given), the Potency result was “inactive”. Same read-out and setting: the value for `CCC(C)CNCC(=O)N1CCC2SC=CC2C1COc1cccc(C)c1` (stereo not given) was 11600 nM (active); that for `O=C(OC[C@H]1O[C@@H](Oc2ccccc2CO)[C@H](O)[C@@H](O)[C@@H]1O)c1ccccc1` was “inactive”; that for `CS(=O)(=O)NCC1CCC(Nc2nc3c(s2)CCSc2ccccc2-3)CC1` (stereo not given) was 2310 nM (active). Still for that read-out and setting: the value for `COc1cc2c(cc1OC)-c1[nH]nc(Nc3cccc(F)c3)c1C2` was 82 nM (active); that for `NC(=O)C1=C(O)[C@@]2(O)C(=O)C3=C(O)c4c(O)cccc4C[C@H]3C[C@H]2CC1=O` was 3320 nM (active); that for `C=C1/C(=C/C=C2\CCC[C@]3(C)[C@@H]([C@H](C)/C=C/[C@H](O)C4CC4)CC[C@@H]23)C[C@@H](O)C[C@@H]1O` was 32.6 nM (active).

Regarding `COc1ccc(/C=C/C(=O)O[C@H]2[C@@H]3C=CO[C@@H](O[C@@H]4O[C@H](CO)[C@@H](O)[C@H](O)[C@H]4O)[C@@H]3[C@@]3(CO)O[C@@H]23)cc1O`, the Potency entry was “inactive”. Consider `C=C1CCC2C(OC(=O)C2(O)COC(C)=O)C2C(=C)C(O)CC12` (stereo not given), for which the Potency entry was “inactive”.

Turning to `COC1CC(=O)C23C(=O)NC(Cc4c[nH]c5ccccc45)C2C(C)C2(C)OC2C3/C=C/CC(C)CC1O` (stereo not given), the Potency is 3990 nM (active). Same read-out and setting: with `CC(C)=CCC[C@](C)(O)[C@H]1CC[C@]2(C)[C@@H]1[C@H](O)CC1[C@@]3(C)CC[C@H](O)C(C)(C)[C@@H]3[C@@H](O[C@@H]3O[C@H](CO)[C@@H](O)[C@H](O)[C@H]3O[C@@H]3O[C@H](CO)[C@@H](O)[C@H](O)[C@H]3O)C[C@]12C` (stereo not given in full) the entry was “inactive”; with `C=C1CCC(OC(C)=O)C2(C)CC3(O)OC(=O)C(C)=C3CC12` (stereo not given), “inactive”; with `CC(C)[C@@](C)(O)[C@@H]1CN(c2nc(-c3[nH]nc4ncccc34)c(F)cc2Cl)CCN1`, 366 nM (active). On the same count and under the same terms, the value for `O=C(O)/C=C/c1ccc(-c2ccc(O)c(C34CC5CC(CC(C5)C3)C4)c2)cc1` was 184 nM (active); that for `CCOC(=O)[C@H](CCc1ccccc1)N[C@@H](C)C(=O)N1C2CCCCC2C[C@H]1C(=O)O` (stereo not given in full) was 16400 nM (active).

Consider `C[C@@H]1O[C@@H](O[C@@H]2[C@@H](O)[C@H](O[C@@H]3[C@@H](O)[C@@H](O)[C@H](O[C@H]4[C@H](OC(=O)[C@]56CCC(C)(C)C[C@H]5C5=CCC7[C@@]8(C)C[C@H](O)[C@H](O[C@@H]9O[C@H](C(=O)O)[C@@H](O)[C@H](O)[C@H]9O)[C@@](C)(CO)C8[C@H](O)C[C@@]7(C)[C@]5(C)C[C@H]6O)O[C@@H](CO)[C@@H]4O)O[C@H]3C)OC[C@H]2O)[C@H](O)[C@H](O)[C@H]1O` (stereo not given in full), for which the viability (% of control) was 90.8% [at 9.25 µM]. Turning to `CC(C)Oc1ccc(-c2nc(-c3cccc4c3CCC4NCCC(=O)O)no2)cc1C#N` (stereo not given), the Potency result was “inactive”. The same measure, in the same setting: the value for `C/C=C1\[C@H](OC2OC(COC3OC(CO)C(O)C(O)C3O)C(O)C(O)C2O)OC=C(C(=O)OC)[C@H]1CC(=O)OCCc1ccc(O)cc1` (stereo not given in full) was “inactive”. Same read-out and setting: with `CC(=O)CCC1=C(C)C(O[C@@H]2O[C@H](CO)[C@@H](O)[C@H](O)[C@H]2O)C(O)CC1(C)C` (stereo not given in full) the entry was “inactive”. The same measure, in the same setting: with `C=C[C@H]1[C@H](O[C@@H]2O[C@H](CO)[C@@H](O)[C@H](O)[C@H]2O)OC=C(C(=O)OC)[C@H]1C[C@@H]1N[C@H](C(=O)O)Cc2c1[nH]c1ccccc21` the entry was “inactive”; with `CCC(CC)C(=O)OC12C(OC(=O)C(C)C)C(C)C3(O)C(C=C(CO)CC4(O)C(=O)C(C)=CC43)C1C2(C)C` (stereo not given), 28.2 nM (active); with `COc1ccnc2[nH]cc(C(=O)C(=O)N3CCN(C(=O)c4ccccc4)CC3C)c12` (stereo not given), “inactive”. `CC1(CO)CC[C@]2(C(=O)O[C@@H]3O[C@H](CO)[C@@H](O)[C@H](O)[C@H]3O)CC[C@]3(C)C(=CCC4[C@@]5(C)C[C@H](O)[C@H](O[C@@H]6OC[C@@H](O)[C@H](O)[C@H]6O)[C@@](C)(CO)C5CC[C@]43C)C2C1` (stereo not given in full): the viability (% of control) was 88.9% [at 9.25 µM].

Turning to `C[C@@H]1O[C@@H](OC[C@H]2O[C@@H](OC(CCCCc3ccc(O)cc3)CCc3ccc(O)cc3)[C@H](O)[C@@H](O)[C@@H]2O)[C@H](O)[C@H](O)[C@H]1O` (stereo not given in full), the Potency entry was “inactive”.

For `COc1cc2occc2c(O[C@@H]2O[C@H](CO)[C@@H](O)[C@H](O)[C@H]2O)c1CCC(=O)O`, the Potency result is “inactive”. Same read-out and setting: the value for `C=C1CCC[C@]2(C)CC/C(=C(/CO)C(=O)OC)C[C@@H]12` was 20600 nM (active); that for `COc1cc2nc(N3CCCC3)nc(NCCCCCN3CCCC3)c2cc1OC` was 1300 nM (active).

Regarding `CC1(C)CCC[C@@]2(C)[C@H]1[C@H](O)C=C(CO)[C@]2(O)CO`, the Potency entry is “inactive”. Regarding `CC1CC(O)C2(OC1=O)OC1C(O)C3C4CCC5CC(OC6OC(CO)C(O)C(O)C6OC6OC(C)C(O)C(O)C6O)CCC5(C)C4CCC3(C)C1C2C` (stereo not given), the Potency result was “inactive”.

Take `COc1cc(C(C)=O)ccc1O[C@@H]1O[C@H](CO)[C@@H](O)[C@H](O)[C@H]1O`: the Potency result is “inactive”.

With `CN(C)C/C=C/C(=O)Nc1cc2c(Nc3ccc(F)c(Cl)c3)ncnc2cc1OC1CCOC1` (stereo not given), the Potency is 1160 nM (active). Same read-out and setting: with `CC1=CC(=O)C[C@H]2[C@@H]1CC[C@@H](C)[C@]21CO[C@H](c2ccoc2)C1=O` the entry was “inactive”. The same measure, in the same setting: with `CNc1cc2c(Nc3cccc(Br)c3)ncnc2cn1` the figure was 18400 nM (active).

Regarding `CC1(C)CCC[C@]2(C)[C@H]3CC(=O)O[C@]3(C)CC[C@@H]12`, the Potency entry is “inactive”. Still for that read-out and setting: the value for `CC(=O)N1c2ccccc2C2(O)CC3C(=O)NC(CC(C)C)C(=O)N3C12` (stereo not given) was “inactive”. The same measure, in the same setting: the value for `O=C1C[C@]23C=CCN4CCC5c6cc7c(cc6N1[C@@]5(CC2)C43)OCO7` (stereo not given in full) was 10100 nM (active); that for `CC1CC2(O)OC(=O)C3=C2C(CCC3)[C@@]12C[C@@H](c1ccoc1)OC2=O` (stereo not given in full) was 321 nM (active); that for `CC(C)=CCC[C@](C)(O)[C@H]1CC[C@]2(C)[C@@H]1[C@H](O)CC1[C@@]3(C)CC[C@H](O)C(C)(C)C3[C@@H](O[C@@H]3O[C@H](CO)[C@@H](O)[C@H](O)[C@H]3O[C@@H]3OC[C@@H](O)[C@H](O)[C@H]3O)C[C@]12C` (stereo not given in full) was “inactive”.
